TDP1 cell CPT – DT40-hTDP1 cell growth loss with CPT. Potency, µM (series often up to 46.2 µM), usual class: inhibitors. chicken DT40 Tdp1-/-;hTDP1 cells + 20 nM CPT, ATP luminescence, 48 h. 420,000 compounds, 12% hits. AID 686979; note: nearly all actives have a fitted effect of over 55% in size
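Cell growth measured by CellTiter-Glo luminescence after a minimum 48 h, 37 C compound exposure with 20 nM CPT in Tdp1-knockout DT40 cells stably expressing hTDP1, seeded 400/well; qHTS titration format.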
TDP1 inh – inhibitors of human tyrosyl-DNA phosphodiesterase TDP1 | recombinant TDP1, AlphaScreen DNA substrate cleavage | Potency, µM (series often up to 130 µM), actives largely listed as inhibitors | 350,000 compounds, 0.28% hits; note: nearly all actives have a fitted effect of over 40% in size
Target sequence (Q9NUW8 whole entry, looked up): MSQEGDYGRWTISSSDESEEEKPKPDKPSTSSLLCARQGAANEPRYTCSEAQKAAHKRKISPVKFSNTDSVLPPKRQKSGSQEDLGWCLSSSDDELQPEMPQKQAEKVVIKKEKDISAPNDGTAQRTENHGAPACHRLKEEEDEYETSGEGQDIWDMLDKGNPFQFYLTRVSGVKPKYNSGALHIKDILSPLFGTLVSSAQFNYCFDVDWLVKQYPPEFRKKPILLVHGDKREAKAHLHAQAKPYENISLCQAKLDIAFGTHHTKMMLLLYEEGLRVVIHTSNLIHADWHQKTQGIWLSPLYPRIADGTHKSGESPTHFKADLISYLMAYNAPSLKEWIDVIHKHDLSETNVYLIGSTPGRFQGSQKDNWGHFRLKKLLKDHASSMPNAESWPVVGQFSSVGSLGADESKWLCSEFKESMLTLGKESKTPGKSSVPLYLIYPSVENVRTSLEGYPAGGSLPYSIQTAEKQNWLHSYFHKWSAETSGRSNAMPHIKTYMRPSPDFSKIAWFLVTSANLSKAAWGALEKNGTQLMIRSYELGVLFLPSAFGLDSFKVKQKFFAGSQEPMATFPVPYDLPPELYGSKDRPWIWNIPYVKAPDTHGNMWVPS
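Tdp1 1 nM final; 15 min RT w/ cpd; substrate 15 nM, 5 min; beads 10 ug/ml, 10 min; AlphaScreen read. Neg ctrl: no enzyme.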
DT40 TDP1 no CPT – qHTS for Inhibitors of human tyrosyl-DNA phosphodiesterase 1 (TDP1): qHTS in cells in absence of CPT | DT40 Tdp1-/- hTDP1 cells, no CPT, ATP luminescence, 48 h | Potency, µM (highest dose often 46.2 µM), most hits filed as inhibitors | 420,000 compounds, 15% hits | AID 686978, 2013; note: nearly all actives have a fitted effect of over 55% in size
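Readout: luminescence from CellTiter-Glo after 30 min in the dark at RT. Cells: DT40 Tdp1-/- with stable hTDP1, 400/well. Exposure: compounds alone, ≥48 hr, 37 °C.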
ClpP mod – qHTS Assay for Activators of ClpP; ATP-dependent Clp protease proteolytic subunit (Bacillus subtilis (strain 168)), P80244; AID 651965, 2013; purified B. subtilis ClpP, FRET peptide cleavage, 20 min; Potency, µM (highest dose often 57.5 µM); 340,000 compounds, 1.9% hits; active = well fitted falling curve with a large enough effect; inconclusive = small, poorly fitted or top-dose-only effect; inactive = no such curve, though single readings can be large or run the other way; note: the source files actives as falling curves though it sought activators and does not explain the sign; nearly all actives have a fitted effect of over 65% in size
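ClpP 10 microg/mL final, pH 8 Tris/KCl buffer with BSA, glycerol, Tween-20; compound pinned in; FRET-FV substrate; RT 20 min; Ex320/Em430; ΔFRET vs ADEP 5.8 microM, DMSO, no enzyme.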
Large screens that a line does not name were inactive. Sampled rows, rich in hits. Any-hit rate of the full collection: about 17%. Unless noted, calls come from the whole dose curve; as a rule, active = well fitted curve in the direction sought with a large enough effect; inconclusive = small, poorly fitted or top-dose-only effect, or another doubt; inactive = no such curve, though single readings can be large; an effect the other way counts as inactive or inconclusive.

CCCOc1ccc(N2C(=O)CC(N(CCc3ccccc3)C(=O)c3ccccc3)C2=O)cc1 (stereo not given)	none
Fc1cnc(N2CCc3ccccc32)nc1N1CCc2ccccc21	TDP1 cell CPT inconclusive, DT40 TDP1 no CPT inconclusive, ClpP mod inconclusive
CCO[C@H]1OC(C(=O)N2CCN(C)CC2)=C[C@@H](c2coc3ccccc3c2=O)[C@@H]1CCCO	none
C=C1CCN(C(C(=O)OC)C(C)C)S(=O)(=O)c2ccccc21 (stereo not given)	TDP1 cell CPT inconclusive, DT40 TDP1 no CPT inconclusive
CN(C[C@H](Cc1ccccc1)N(C[C@H](Cc1cccc2ccccc12)N(CCc1ccccc1)N=O)N=O)N=O	TDP1 cell CPT inconclusive, DT40 TDP1 no CPT inconclusive (no result: TDP1 inh)
COc1ccc(CCNC(=O)c2ccc(CNS(=O)(=O)c3ccccc3)cc2)cc1OC	TDP1 cell CPT 18µM, DT40 TDP1 no CPT 16µM
CC(=O)c1cccc(-c2ccnc3c2CC(C(=O)Nc2cccc(C(F)(F)F)c2)O3)c1 (stereo not given)	TDP1 cell CPT 25.9µM, DT40 TDP1 no CPT 13µM (no result: TDP1 inh)
O=C(CNC(=O)c1cccc(F)c1)N/N=C/c1ccc([N+](=O)[O-])s1	TDP1 cell CPT 18µM, DT40 TDP1 no CPT 5.8µM
Oc1ccc(C[C@H]2CNC(=S)N2CC2CCCN2C[C@H](Cc2ccc(O)cc2)N2C[C@H](Cc3ccccc3)N(CC3CCCCC3)C2=S)cc1 (stereo not given in full)	TDP1 cell CPT 16µM, DT40 TDP1 no CPT 16µM (no result: TDP1 inh)
CN(CCOc1ccccc1)c1ccc(S(=O)(=O)N2CCCCC2)cn1	TDP1 cell CPT inconclusive, DT40 TDP1 no CPT 21µM
CCCn1c(C)nc2c(NCC3CCCN3CC)nc(C)nc21 (stereo not given)	none (no result: TDP1 cell CPT, DT40 TDP1 no CPT, ClpP mod)
O=C(c1ccc2c(c1)N(Cc1ccc(Cl)cc1)C(=O)c1ccccc1S2(=O)=O)N1CCc2ccccc21	TDP1 cell CPT 5.8µM, DT40 TDP1 no CPT 7.3µM
CCCSc1ccc([C@@H]2[C@@H]3C(=O)N(C)C(=O)[C@@H]3[C@]3(C(=O)OC)CCCN23)cc1OC	TDP1 cell CPT 18µM, DT40 TDP1 no CPT inconclusive, ClpP mod inconclusive
Nc1nc(-c2ccc3c(c2)NC(=O)CO3)cs1	TDP1 cell CPT inconclusive
Nc1ccccc1C(=O)NNc1c2ccccc2nc2ccccc12	TDP1 cell CPT inconclusive, DT40 TDP1 no CPT 13µM
COc1ccc(Cn2c(SCc3ccc(C(=O)NCc4cccs4)cc3)nc3ccncc32)cc1	TDP1 cell CPT 18µM, DT40 TDP1 no CPT inconclusive
CC(C)C[C@@H](CC(=O)N[C@@H](CCCN)CC(=O)N[C@@H]1CCNC[C@H]1C(=O)N[C@H](CC(=O)N[C@@H](CCC(=O)O)CC(=O)O)Cc1ccccc1)NC(=O)[C@@H]1CNCC[C@H]1N	none (no result: TDP1 cell CPT, DT40 TDP1 no CPT, ClpP mod)
CC(OC(=O)Cc1ccsc1)C(=O)Nc1ccc(Cl)cn1 (stereo not given)	ClpP mod 25.1µM (no result: TDP1 inh)
OC1(c2cccc(C(F)(F)F)c2)CCN(CCN2CCCCC2)CC1	DT40 TDP1 no CPT inconclusive (no result: TDP1 inh)
Cc1cccc(C)c1N/C=C/c1onc(C)c1[N+](=O)[O-]	none
CNC(=O)c1nc(C)n(-c2ccc(Cl)cc2Cl)n1	TDP1 cell CPT 12µM, DT40 TDP1 no CPT inconclusive (no result: ClpP mod)
Cc1[nH]n(-c2ccc([N+](=O)[O-])cc2)c(=O)c1C=NCCc1c[nH]c2ccccc12	TDP1 cell CPT 11.6µM, DT40 TDP1 no CPT inconclusive
COc1ccc(-c2cn3cccnc3n2)cc1NC(=O)C1CC1	ClpP mod inconclusive
CCOc1cccc(C2NC(=S)NC(C)=C2C(=O)Nc2ccccc2)c1 (stereo not given)	TDP1 cell CPT inconclusive, DT40 TDP1 no CPT 23.1µM
C=C(C)Cn1c(N2CCC(Cc3ccccc3)CC2)nc2c1c(=O)[nH]c(=O)n2C	TDP1 cell CPT inconclusive, DT40 TDP1 no CPT inconclusive
N#Cc1c(-c2ccccc2)cc(-c2ccccc2)nc1SCC(=O)NCC(=O)O	none (no result: ClpP mod)
CCOC(=O)c1cc(-c2ccccc2)n(CCC(=O)N2CCN(c3ccccn3)CC2)c1C	TDP1 cell CPT 15µM, DT40 TDP1 no CPT 21µM
CC(=O)c1sc(NS(=O)(=O)c2ccc(C)cc2)nc1-c1ccccc1	none (no result: ClpP mod)
O=C(NN1CCCCC1)c1cnn2c(C(F)F)cc(-c3ccccc3)nc12	TDP1 cell CPT inconclusive, DT40 TDP1 no CPT inconclusive (no result: ClpP mod)
CCCCOc1cccc(C(=O)Nc2cccc3ccc(C)nc23)c1	TDP1 cell CPT inconclusive, DT40 TDP1 no CPT 23µM
COc1ccc(C(C(=O)NC2CCCC2)N(Cc2cccnc2)C(=O)Cc2cccs2)c(OC)c1 (stereo not given)	none (no result: ClpP mod)
Cc1sc2ncn(CC(=O)N3CCN(c4ccc(F)cc4)CC3)c(=O)c2c1S(=O)(=O)N1CCC(C)CC1	TDP1 cell CPT inconclusive, DT40 TDP1 no CPT inconclusive
Cc1nc(S/C(=C/c2ccc(OCc3ccc(C(=O)O)cc3)cc2)C(=O)O)n[nH]1	TDP1 inh 13µM (no result: ClpP mod)
O=C(O)/C=C\C(=O)Nc1ccccc1C(=O)N1CCN(c2ccc(Cl)cc2)CC1	ClpP mod 20µM
O=C(NCc1cccs1)c1ccc(CSc2nc3ccncc3n2Cc2cccc(F)c2)cc1	TDP1 cell CPT inconclusive, DT40 TDP1 no CPT 21µM
O=S(=O)(c1ccc2c(c1)CCC2)N1CCN(c2nc(-c3ccccc3)nc3ccccc23)CC1	none
COc1cccc(CNC(=O)[C@@H](C)N2C(=O)N3CCc4c([nH]c5ccc(OC)cc45)C3(C)C2=O)c1 (stereo not given in full)	TDP1 cell CPT 15µM, DT40 TDP1 no CPT 16µM (no result: TDP1 inh)
COc1cccc(CNc2nc(NCC3CC3)nc3ccsc23)c1	TDP1 cell CPT 16.4µM, DT40 TDP1 no CPT 2.06µM (no result: TDP1 inh)
COCCCn1c(=O)c2ccccc2n(CC(=O)NC2CCCCC2)c1=O	none (no result: ClpP mod)
O=C(Nc1ccc(Cl)cc1Cl)c1cc(S(=O)(=O)N2CCN(c3ccccc3F)CC2)ccc1F	TDP1 cell CPT 9.2µM, DT40 TDP1 no CPT 8.2µM
CCOc1ccc(NC(=O)c2oc3ccccc3c2NC(=O)Cc2cccs2)cc1	TDP1 cell CPT inconclusive, DT40 TDP1 no CPT inconclusive
COc1c(Cl)cccc1-c1cn2ccc(C)cc2n1	DT40 TDP1 no CPT inconclusive (no result: TDP1 inh, ClpP mod)
COc1cccc(-c2cncnc2NCc2cnc(C)cn2)c1	TDP1 cell CPT 4.61µM, DT40 TDP1 no CPT 3.66µM (no result: TDP1 inh, ClpP mod)
O=C(CSc1nnc2ccc(-c3ccccn3)nn12)Nc1cccc(F)c1	none (no result: TDP1 inh)
COCCCCCCCCCCCC(=O)O	none (no result: ClpP mod)
CCCCC[n+]1cccc2c3ccccc3ccc21	TDP1 cell CPT 0.517µM, DT40 TDP1 no CPT 0.0073µM
